About 22,000 (7.3%) of roughly 300,000 compounds were called active. Not shown: some 2% with an inconclusive outcome. Rule as the data show it: active = activity score below about -60%; inconclusive = mostly about -28% to -61%; inactive = positive scores. The full list was thinned out, with actives kept by preference.
Test: Activators via SNCA 5'UTR binding, MLPCN (AID 1814)
Details: alpha-synuclein 5'UTR reporter, activators screen; active compounds read low; tested at 7.5 µM

Activity score, active:
Clc1ccc(Cc2nnc(-c3cccs3)o2)cc1 -116%
C=CCN(C(=O)Nc1ccc2oc(C)nc2c1)c1ccccc1 -65.8%
CN(c1ccc(O)cc1)c1nc(-c2cccnc2)cs1 -137%
CC(C)CNC(=O)C(=O)Nc1ccc(N(C)C)cc1 -159%
Cc1ccc(S(=O)(=O)NC(=O)Nc2nc(-c3ccc(F)c(F)c3)cs2)cc1 -61.5%
c1ccc(-c2nccc(-c3ccc(-n4cnc5ccccc54)cc3)n2)nc1 -88%
O=C(c1cc(COc2ccc(F)cc2F)on1)N1CCOCC1 -124%
O=[N+]([O-])c1ccccc1N/N=C1\CCc2ccccc21 -187%
CC(C)c1cc(C(N)=O)c(NC(=O)c2cccc(COc3ccc(Br)cc3)c2)s1 -194%
Cc1c(C(=O)Nc2ccccc2)sc2nc3n(c(=O)c12)CCCCC3 -136%
CCN(CC)C(=O)C(=O)Nc1cccc(Br)c1 -75.5%
COCc1cc(C)nc(SCC(=O)Nc2cccc(C)c2)c1C#N -67.6%
O=C(CSc1ccccc1)Nc1ccc(NC(=O)c2ccco2)cc1 -68.2%
CSc1nc2ccc(NC(=O)c3c(F)cccc3F)cc2s1 -166%
CCOC(=O)c1ccc(NC(=O)Cc2cccs2)cc1 -126%
CCOc1ccc(N2C(=O)CC(N(O)c3ccccc3)C2=O)cc1 (stereo not drawn) -65%
CC1CCN(C(=S)c2ccc(-c3ccc(Cl)cc3Cl)o2)CC1 -91.3%
Cc1cc(N/C=C\C(=O)c2ccc(Cl)c(Cl)c2)no1 -231%
Cc1ccc(NC(=O)Nc2ccccc2)c(Br)c1 -192%
COc1cccc(NC(C)=[N+](C)CCNS(=O)(=O)c2ccc(Cl)cc2)c1 -156%
COc1ccccc1/C=N/Nc1nc(C)c(C(C)=O)s1 -154%
CCOC(=O)c1sc(-c2cccc([N+](=O)[O-])c2)cc1N -129%
COc1ccc(C(=S)Nc2ccccc2)cc1 -134%
COc1ccc(NC(=O)C2COc3ccccc3O2)cc1 (stereo not drawn) -133%
Cc1nc(NC(=O)C2CCCCC2)sc1C -136%
CCN(CC)c1ccc(C(=O)c2cnc(/N=C/N(C)C)s2)cc1 -64.1%
CC(C)(C)C(=O)CSc1nc2ccccc2o1 -109%
Cc1nc(NC(=O)c2ccc3c(c2)OCCO3)ccc1Br -116%
COc1cc(OC)cc(C(=O)NCC(=O)OCc2csc(-c3ccccc3)n2)c1 -73.7%
CS(=O)(=O)C1=NN2C(=N)/C(=C\c3ccc(OCCOc4ccccc4)cc3)C(=O)N=C2S1 -73.6%
CCOc1ccc(NC(=O)c2ccc(NC(=O)COC(=O)c3ccc(NC(=O)CC#N)cc3)cc2)cc1 -88.1%
CN(C)c1ccc(/C=N/NC(=O)c2ccc(Cn3cc(Br)cn3)o2)cc1 -69.3%
CCOc1ccc2nc(Nc3nc4ccc(NC(C)=O)cc4s3)sc2c1 -88.4%
CCOc1cccc2c1OC1(CCCCC1)N1N=C(c3cccnc3)CC21 (stereo not drawn) -77%
O=C(Nc1ccc(Cl)cn1)Nc1cccs1 -78.6%
CCN1C(=O)/C(=C2\SC(N3CCCCC3)=NC2=O)c2ccccc21 -151%
CC(=C/c1ccccc1)/C=N/NC(=O)c1cc(C)oc1C -125%
COc1ccc(NC(=O)CS(=O)(=O)c2ccccc2)cc1 -62.5%
O=C(COc1ccccc1)Nc1ccc(F)cc1 -69.2%
CC(=O)c1cccc(NC(=O)C2COc3ccccc3O2)c1 (stereo not drawn) -134%
c1csc(-c2nc(-c3ccncc3)no2)c1 -153%
O=C(NC(=S)NC1CCCCC1)c1ccc(Cl)cc1 -160%
Cc1ccoc1C(=O)Nc1cccc(Oc2ccccc2)c1 -137%
Cc1ccc(C(=O)NC(=S)Nc2ccccc2C)cc1 -122%
COc1ccccc1Cc1nc(-c2ccc(C)cc2)no1 -97.1%
O=C(CSCc1ccccc1)Nc1ccccc1 -126%
Nn1c(SCc2ccccc2)nnc1C1CCCCC1 -110%
O=C(Nc1ncccc1O)c1ccc(C(=O)c2ccccc2)cc1 -507%
Oc1ccc(/C=N/Nc2ccc(C(F)(F)F)cn2)cc1O -195%
Cc1cccc(C(=O)OC(C)CN2CCN(C)CC2)c1 (stereo not drawn) -64.7%
COc1cc(OC)c(C(=O)Nc2ccc(N(C)C)cc2)cc1OC -129%
O=C(Nc1ncccc1O)c1ccc(S(=O)(=O)N2CCCC2)cc1 -67.4%
COC(=O)c1ccc(NCC(=O)c2ccccc2)cc1 -123%
CC(=NCc1ccco1)c1c(C(F)(F)F)[nH]n(-c2nc3ccccc3s2)c1=O -117%
C=CCSc1nnc(NC(=O)c2ccc(NC(C)=O)cc2)s1 -64.4%
COc1ccc2oc(-c3cccc(NC(=O)CSc4ccc(Cl)cc4)c3)nc2c1 -97.9%
CC(Sc1nc2cc(Cl)ccc2s1)C(=O)Nc1ccc2c(c1)OCO2 (stereo not drawn) -117%
COc1ccc2occ(C(=O)c3ccc(N=C(C)N(C)C)cc3)c2c1 -75.8%
CSC(=S)N/N=C/c1c[nH]c2ccccc12 -107%
COc1ccc(C(=O)NCCSc2ccccc2C)cc1 -113%
CC(=O)c1cccc(NC(=O)Nc2ccc(C)cc2)c1 -144%
N/C(=N\OC(=O)c1ccc2c(c1)OCO2)c1ccc(Br)cc1 -162%
COc1cccc(/C=C2\C=C(c3ccc(C)cc3)OC2=O)c1OC(C)=O -65.8%
CCOc1ccc(NC(=O)CCNC(=O)c2ccc(Br)cc2)cc1 -69.9%
Cc1ccc2nc(N3CCN(C(=O)c4ccco4)CC3)sc2c1 -216%
Cc1ccc(NC(=S)NC2CCCC2)cc1 -65.1%
CS(=O)(=O)N1CCc2nc(-c3ccccc3)sc2C1 -90.2%
Cc1ccc(OCc2cc(C(=O)N(C)CCc3ccccc3)no2)cc1C -115%
O=C1c2ccccc2NC(c2ccccc2O)N1NS(=O)(=O)c1ccccc1 (stereo not drawn) -64.1%
CCS(=O)(=O)c1cc([N+](=O)[O-])c(Sc2ccccc2N)s1 -91.3%
O=C(Nc1ccc2c(c1)OCO2)C1CC(c2c(F)cccc2Cl)=NO1 (stereo not drawn) -147%
Cc1cc(C(=O)NCCc2ccc(Cl)cc2)c(C)o1 -131%
Cc1ccccc1NC(=O)CCOc1ccccc1 -74.9%
O=C(CNC(=O)c1ccc(F)cc1)c1ccccc1 -128%
O=c1oc2ccccc2cc1-c1csc(Nc2ccc(O)cc2)n1 -171%
COc1ccc(-c2c(C#Cc3ccccc3)c3ccccc3n2C)cc1 -87.3%
COc1cc(CN2CCC(C(N)=O)CC2)ccc1OCc1ccccc1 -111%
O=C(Nc1cccnc1Cl)c1cc(-c2ccccc2O)on1 -179%
O=C(Nc1ccn(Cc2ccccc2)n1)c1cccc(F)c1 -95.8%
c1ccc(CN=C2Nc3ccccc3CS2)nc1 -111%
C=CCNC(=O)/C=C/c1ccc(C(C)C)cc1 -129%
O=C(Nc1cccc(-c2nnc(-c3ccccc3)o2)c1)C1CCCO1 (stereo not drawn) -126%
COC(=O)c1ccc(NC(=O)c2ccco2)cc1 -107%
FC(F)Oc1ccc(NC(=S)NCc2ccco2)cc1Cl -62.2%
Cn1c(CCCOc2ccc(Cl)cc2Cl)n[nH]c1=S -63.6%
Cc1sc2ncnc(Sc3nc4ccccc4s3)c2c1C -71%
O=C1c2ccccc2S(=O)(=O)c2cc(N3CCN(c4ccccn4)CC3)ccc21 -68.6%
O=C(Cn1ncc(N2CCCC2)c(Br)c1=O)c1ccc(Cl)cc1 -92.2%
O=C(CCSc1ccccc1)N1CCN(c2ccccc2F)CC1 -115%
CC(C)c1ccc(/C=C2\NC(=O)NC2=O)cc1 -66.1%
N#C/C=C1\Sc2ccccc2C(=O)N1CC(=O)N1CCN(S(=O)(=O)c2ccccc2)CC1 -152%
CCc1ccc(-c2cc(C(=O)NCc3ccco3)c3ccccc3n2)s1 -123%
CN(C(=O)CSc1nnnn1-c1ccccc1)C1CCCCC1 -63.1%
CCOc1ccc(C2c3[nH]c4ccccc4c3CCN2Cc2cn(CC)nc2C)cc1 (stereo not drawn) -101%
COc1ccc(Nc2nc(-c3ccccc3)cs2)cc1 -137%
Cc1cc(NC(=O)COc2ccc(Cl)cc2Cl)n(CCC#N)n1 -122%
Cc1cc(=O)n2[nH]c(-c3cccc(Cl)c3)cc2n1 -79%
Cc1cc(/C=N/NC(=O)c2cccnc2)c(C)n1CC(C)C -116%
COc1c(O)cc2oc(-c3ccc(O)c(O)c3)cc(=O)c2c1O -140%
CCCC(=O)N=c1sc2cccc(F)c2n1C -76.7%

Activity score, inactive:
CN(c1ccc2nc3ccccc3c(=O)n2n1)C1CCCCC1 119%
CCCCCn1c(=O)c(C(=O)OCC)c(Cl)c2ccccc21 92.6%
COc1ccc(/C=C/C(=O)Nc2ccc(C34CC5CC(CC(O)(C5)C3)C4)cc2)cc1OC 76.5%
CCCCCCCCn1c2c(c(=N)c3c1CCC3)CCCC2 101%
COC(=O)c1ccc(CSc2ccc3nnc(-c4ccccc4)n3n2)o1 53.7%
C=CCn1c(C)cc(C2=NNC(=NCC)SC2)c1C 105%
C=CCOc1ccc(/C=C2\SC(=S)N(CCC(=O)O)C2=O)cc1 80%
Cc1ccsc1C(=O)OCC(=O)c1cc(C)n(CC2CCCO2)c1C (stereo not drawn) 79.6%

— PubChem BioAssay AID1814 (Broad Institute, 2009)
